Screening results as filed in PubChem BioAssay.
FBPA coupling cs: coupling enzyme interference in Giardia aldolase counter-screen; coupling enzyme system counterscreen, AmpLite Red fluorescence; activity change, negative = inhibition, % at 58.2 µM, hits read low; hit rate 0.67% among 290,000; AID 2472; in the data active = activity change below about -30%
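First, compound is pin-transferred into glyceraldehyde-3-phosphate coupling-enzyme reagent at 57.5 uM final and held 10 min at RT. Next, substrate, coupling system and AmpLite Red are added. After 20 min RT, fluorescence (525/598 nm) is read.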
Sfp PPTase inh: Sfp phosphopantetheinyl transferase inhibition; Q9F4F7; Biochemical Sfp PPTase activity, qHTS; Potency, µM, hits mostly inhibitors; hit rate 3.5% among 310,000; AID 1490;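 also: the enzyme is Sfp with the accession as filed and its product quenches rhodamine fluorescence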
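Compounds were incubated with enzyme (final 15 nM) for 15 min at room temperature before substrate addition started the reaction. Fluorescence at 525 nm excitation, 598 nm emission was recorded immediately and after 30 minutes.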
Tau fluor cs: counter-screen for tau fibril formation inhibitors; tau K18 P301L Alexa594 fluorescence, heparin fibrillization; Potency, µM (doses to about 57.7 µM); AID 1463; hit rate 0.93% among 280,000; also: nearly all actives have a fitted effect of over 55% in size
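Human K18 P301L tau (15 uM unlabeled plus 0.24 uM Alexa 594-labeled, final) in 100 mM sodium acetate pH 7 was mixed with compound and 20 uM heparin and incubated 6 hr at 37 C.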
Tau fibril ThT: tau fibrillization inhibition (ThT binding); P10636; recombinant tau K18 P301L (four-repeat tau fragment), heparin-induced fibrillization, ThT fluorescence; Potency, µM (titrated, usually from 57.4 µM), hits mostly inhibitors; hit rate 2.1% among 270,000; AID 1460; also: nearly all actives have a fitted effect of over 55% in size
Target sequence (P10636 561-689 P618L limits assumed): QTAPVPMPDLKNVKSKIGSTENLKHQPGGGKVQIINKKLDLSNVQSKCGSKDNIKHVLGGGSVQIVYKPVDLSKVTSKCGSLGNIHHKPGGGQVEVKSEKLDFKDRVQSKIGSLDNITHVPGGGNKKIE
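Recombinant human tau K18 fragment […] carrying P301L, 15 uM unlabeled plus 0.24 uM Alexa 594-labeled, was fibrillized with 20 uM heparin in 100 mM sodium acetate pH 7 for 6 hr at 37 C; 30 uM ThT fluorescence read after 1 hr.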
G9a inh: blocks human histone lysine methyltransferase G9a. Q96KQ7. G9a H3K9 monomethylation, AlphaScreen, 2 h. Potency, µM (titrated, usually from 102 µM), actives largely listed as inhibitors. hit rate 8.8% among 350,000. AID 504332; also: nearly all actives have a fitted effect of over 75% in size
Target sequence (Q96KQ7 913-1193 limits assumed): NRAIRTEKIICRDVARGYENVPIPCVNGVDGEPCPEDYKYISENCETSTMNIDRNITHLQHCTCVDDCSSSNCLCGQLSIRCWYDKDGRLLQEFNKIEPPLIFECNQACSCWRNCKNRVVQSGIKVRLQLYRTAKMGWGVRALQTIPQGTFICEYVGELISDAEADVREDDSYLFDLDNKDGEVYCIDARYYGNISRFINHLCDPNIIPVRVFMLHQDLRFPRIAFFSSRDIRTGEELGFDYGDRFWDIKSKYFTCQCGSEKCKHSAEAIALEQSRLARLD
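G9a (20 nM) was preincubated 15 min with compound, then reacted 2 h at room temperature with 500 nM biotin-H3K9 peptide and 20 µM SAM. Monomethyl-H3K9 detected by AlphaScreen using anti-H3K9me1 antibody.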
Tau FP inhib: inhibitors of human tau fibril formation | Potency, µM (highest dose often 57.7 µM), actives largely listed as inhibitors | P10636 | hit rate 0.39% among 280,000 | K18 P301L tau heparin fibrillization, Alexa594 FP, 6 h; also: nearly all actives have a fitted effect of over 55% in size
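Quantitative HTS format: compounds meet 15 uM recombinant K18 P301L tau and Alexa 594-tau tracer in 100 mM sodium acetate pH 7; 20 uM heparin triggers fibrillization at 37 C over 6 hr; FP gives the signal.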
Each line names hits and unclear results; the compound was inactive in the other large screens; ! = not confirmed by another sample; [ ] = remark or other dose. An excerpt weighted towards active compounds, which were near 11% of everything screened. Unless noted, calls follow the shape of the dose curve; as a rule, active = well fitted curve in the direction sought with a large enough effect; inconclusive = small, poorly fitted or top-dose-only effect, or another doubt; inactive = no such curve, though single readings can be large; an effect the other way counts as inactive or inconclusive.

Cc1ccc(S(=O)(=O)C(CNC(=O)COc2ccccc2)c2cccs2)cc1 (centres undefined)	G9a inh 11µM (no result: FBPA coupling cs, Sfp PPTase inh)
CCOC(=O)c1c(-c2ccc(OC)cc2)csc1/N=C/C1C(=O)CCCC1=O	Tau fibril ThT inconclusive, G9a inh 45µM
O=C(Nc1ccc(N2CCCCC2)cc1)c1ccccn1	Tau fibril ThT inconclusive, G9a inh 45µM
CC(=O)c1c(C)oc2c1cc(NS(=O)(=O)c1ccc(Cl)c(C)c1)c1ccccc12	Tau fluor cs inconclusive (no result: FBPA coupling cs, Sfp PPTase inh)
Cc1cccc(NS(=O)(=O)c2ccc3nc(-c4ccccc4)[nH]c3c2)c1C	Tau FP inhib inconclusive
COCCNC(=O)CN1CCN(S(=O)(=O)c2ccc3c(c2)CCCC3)CC1	none (no result: FBPA coupling cs, Sfp PPTase inh, Tau fluor cs, Tau fibril ThT, Tau FP inhib)
COc1ccc2nc3oc(C(=O)N4CCN(c5cccc(Cl)c5)CC4)cc3cc2c1	Sfp PPTase inh 11µM, Tau fibril ThT inconclusive, G9a inh inconclusive
CCOC(=O)C1CCCN(C/C=C/c2ccccc2[N+](=O)[O-])C1 (centres undefined)	G9a inh inconclusive
CCN(C(=O)c1coc(=O)c(Br)c1)c1ccc2c(c1)OCO2	FBPA coupling cs -42, Sfp PPTase inh 45µM, Tau fluor cs inconclusive, Tau fibril ThT 22µM, G9a inh 20µM, Tau FP inhib inconclusive
O=C(NCCN1CCOCC1)c1ccc(Cl)c([N+](=O)[O-])c1	none (no result: Tau fluor cs, Tau fibril ThT, G9a inh, Tau FP inhib)
C#CCOCCOCCOCCNc1nc(N2CCN(C(=O)[C@H]([C@@H](C)CC)n3cc(CCCN=C(N)N)nn3)CC2)nc(N2CCN(C(=O)[C@H]([C@@H](C)CC)n3cc(CCCN=C(N)N)nn3)CC2)n1	G9a inh 20µM
Cc1ccc(CN2CCNC(=O)C2CC(=O)N(C)C2CCOCC2)cc1 (centres undefined)	G9a inh 50µM (no result: Tau fluor cs, Tau fibril ThT, Tau FP inhib)
COc1ccccc1NC(=O)CSc1nnc(C2CCCCC2)n1N	none (no result: Tau fluor cs, Tau fibril ThT, Tau FP inhib)
COc1ccc(/C=N/NC(=O)COc2cccc3ccccc23)c(C(=O)O)c1OC	G9a inh 14µM
O=C1N=C(N2CCN(c3ccccc3)CC2)S/C1=C/c1ccco1	Tau fibril ThT inconclusive, G9a inh 50µM
CCOc1ccc(NC(=O)CSc2nc(=O)n(CCN3CCOCC3)c3c2CCCC3)cc1	none (no result: FBPA coupling cs, Sfp PPTase inh, Tau fluor cs, Tau fibril ThT, Tau FP inhib)
CCOC(=O)Cc1csc(NC(=O)Cc2ccc(Cl)cc2)n1	none
CC(C)=CC(=O)N1CCC(N2CCC(C(=O)NCC3CCCO3)CC2)CC1 (centres undefined)	none (no result: FBPA coupling cs, Tau fluor cs, Tau fibril ThT, G9a inh, Tau FP inhib)
COc1ccccc1C1C(C(=O)c2cc3ccccc3o2)=C(O)C(=O)N1c1cc(C)on1 (centres undefined)	G9a inh 50µM (no result: Tau fluor cs, Tau fibril ThT, Tau FP inhib)
COc1ccc(-c2nn(-c3ccccc3)cc2/C=C2/SC(=S)N(CCC(=O)O)C2=O)cc1	G9a inh 40µM (no result: Tau fluor cs, Tau fibril ThT, Tau FP inhib)
Cc1cc(N2C(=O)C(O)=C(C(=O)c3ccc(C)o3)C2c2ccc([N+](=O)[O-])cc2)no1 (centres undefined)	G9a inh 45µM (no result: FBPA coupling cs, Tau fluor cs, Tau fibril ThT, Tau FP inhib)
CCOC(=O)c1cc(CC)sc1NC(=O)CN1CCN(C(=O)c2ccco2)CC1	Sfp PPTase inh 40µM, G9a inh inconclusive (no result: FBPA coupling cs, Tau fluor cs, Tau fibril ThT, Tau FP inhib)
COc1cc(CN2CCNC(=O)C2CC(=O)NCCC2=CCCCC2)cc(OC)c1 (centres undefined)	G9a inh 50µM
COC(=O)CN1C(=O)Nc2ccc(Br)cc2C1c1ccccc1Cl (centres undefined)	G9a inh 71µM
COc1ccccc1CN1CCNC(=O)C1CC(=O)NCC1CCOCC1 (centres undefined)	none (no result: FBPA coupling cs, Tau fluor cs, Tau fibril ThT, Tau FP inhib)
COc1ccccc1NS(=O)(=O)c1cc(NC(=O)c2sccc2C)ccc1N1CCOCC1	none
CCSc1ccccc1C(=O)Nc1cccc(OC)c1	G9a inh inconclusive
CCOC(=O)c1cc(-c2ccco2)nn1-c1ccc(C)cc1	Sfp PPTase inh inconclusive, G9a inh 40µM
O=C(CN1CCN(c2ncc(C(F)(F)F)cc2Cl)CC1)NCCNc1ncc(C(F)(F)F)cc1Cl	Tau fibril ThT inconclusive
CCOc1ccc(CCn2c(-c3ccco3)nc3ccccc3c2=O)cc1OCC	Sfp PPTase inh 56µM, G9a inh inconclusive
Cc1nc2cnc(N3CCOCC3)nc2n(CCC#N)c1=O	none (no result: Tau fluor cs, Tau fibril ThT, Tau FP inhib)
COc1ccc(NC2CCCN(C(=O)c3cccc(N4CCNC4=O)c3)C2)cc1 (centres undefined)	G9a inh 40µM (no result: FBPA coupling cs, Tau fluor cs, Tau fibril ThT, Tau FP inhib)
Cc1cc(C)n2nc(C(=O)Nc3ccc(N4CCOCC4)cc3)nc2n1	Tau fibril ThT inconclusive, G9a inh 10µM
COc1cc(/C=c2/sc3nc(-c4ccccc4)c(-c4ccccc4)n3c2=O)cc(OC)c1OC	G9a inh inconclusive
